The list is not random: actives were taken first. Their share in the collection is about 21%.
CHX counter: affects cycloheximide protein synthesis inhibition readout, counter-screen. AID 2314. cell reporter, cycloheximide protein synthesis inhibition counterscreen. 300,000 compounds, 12% hits. max response, %; in the data active = max response mostly above about 13%, no sharp cut-off; inactive = mostly below about 14%; also: read at 38.3 µM for the half of the compounds with a filed dose; 0% is about no effect
SARS PLP yeast: SARS-CoV PLP inhibition in yeast; S. cerevisiae expressing SARS-CoV PLpro, growth rescue; Potency, µM (series often up to 32.9 µM), without a hit: at the top dose activity, positive = growth rescue, actives largely listed as activators; 330,000 compounds, 0.19% hits; AID 485353; calls by dose curve; also: potency is read from the fitted curve at half-maximal effect; 0% is about no effect; nearly all actives have a fitted effect of over 55% in size
NS1 function inh: blocks influenza NS1 protein function | 270,000 compounds, 0.4% hits | Potency, µM (series often up to 46.1 µM), for the others: at the highest dose activity, positive = more growth | AID 2326; calls by dose curve; also: potency is read from the fitted curve at half-maximal effect; actives are rising curves; nearly all actives have a fitted effect of over 50% in size
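Compounds were scored for reversing the slow growth caused by influenza A NS1 in S. cerevisiae, measured by optical density at 600 nm. Assay medium contained 2% galactose at pH 6.0; NS1-free yeast of the same strain were the positive control.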
Shiga inhibitor: inhibitors of Shiga toxin in Vero cells. inhibition, % at 38.7 µM. Vero cells, Shiga toxin protein synthesis inhibition reporter. 290,000 compounds, 9.2% hits; in the data active = inhibition mostly above about 28%, no sharp cut-off; inactive = mostly below about 43%; also: 0% is about no effect
Pf growth 96h: P. falciparum growth inhibition at 96 hours. P. falciparum luciferase reporter growth, 96 h. Potency, µM (series often up to 28.7 µM), for the others: at the top dose activity change, negative = inhibition, actives largely listed as inhibitors. 320,000 compounds, 6.9% hits; also: potency is read from the fitted curve at half-maximal effect; % is scaled to controls: 0 for no effect and ±100 for the full control effect
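P. falciparum expressing integrated firefly luciferase, in erythrocytes at 2% hematocrit, 0.05% parasitemia, incubated with compounds 96 h at 37 C, 5% CO2. Growth inhibition read as loss of luminescence; two-generation exposure targets delayed-death apicoplast inhibitors.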
Pf growth 48h: P. falciparum growth inhibition at 48 hours (one generation); P. falciparum luciferase growth in erythrocytes, 48 h; Potency, µM (doses to about 28.7 µM), for the others: top-dose activity change, negative = inhibition, usual class: inhibitors; 310,000 compounds, 5.9% hits; AID 504832; also: potency is read from the fitted curve at half-maximal effect; % is scaled to controls: 0 for no effect and ±100 for the full control effect
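Cell-based growth assay: transgenic P. falciparum expressing firefly luciferase, cultured in red cells within RPMI 1640 containing 0.5% w/v Albumax, 24 mM bicarbonate and gentamycin. A drop in luciferase activity indicates inhibition.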
* marks the source's active call; other numbers are inactive results; ? = inconclusive; . = no result given; + = active, no number; [ ] = remark or other dose. Unless noted, calls follow the shape of the dose curve; as a rule, active = well fitted inhibition curve with a large enough effect; inconclusive = small, poorly fitted or top-dose-only effect, or another doubt; inactive = no such curve, though single readings can be large or run the other way.

SMILES	CHX counter	SARS PLP yeast	NS1 function inh	Shiga inhibitor	Pf growth 96h	Pf growth 48h
Cc1c(C(=O)Nc2cccc(Cl)c2)c2ccccn2c1CCc1ccncc1	12.2	-43.6%	5.2%	37.1*	?	0.0%
NC(N)=NCC(O)CN(c1ccccc1)c1ccccc1 (stereo not given)	-1.1	-0.5%	-3.3%	-2.0	1.47µM*	1.17µM*
CC(=O)OCC(=O)[C@@]1(O)[C@H](OC(C)=O)C[C@H]2[C@@H]3CCC4=CC(=O)C=C[C@]4(C)[C@@]3(F)[C@@H](O)C[C@@]21C	-3.5	.	.	11.6	.	.
COc1ccccc1C(=O)N/C(=C\c1ccccc1)C(=O)NCc1ccco1	0.9	-0.2%	-2.9%	11.4	0.9%	21.9%
CCC1(C)Cc2ccccc2-c2[nH][nH]c(=O)c21 (stereo not given)	-4.3	-1.4%	.	7.4	?	11.8%
CC(C)c1ccc(N(CC(=O)NCCSC(C)(C)C)S(C)(=O)=O)cc1	31.1*	1.0%	0.7%	23.6	9.9%	.
O=C(Nc1nc(-c2ccc(F)cc2)cs1)C1CCCO1 (stereo not given)	42.0*	-22.0%	-3.2%	103.7*	107.1%	88.5%
COc1ccc(CN(C)CC2CCCN(CCc3ccc(F)cc3)C2)cc1OC (stereo not given)	-2.7	19.7%	23.9%	-12.4	4.65µM*	?
COc1cc(CNCC(O)c2ccccc2)ccc1OCc1ccc(Cl)nc1 (stereo not given)	16.7*	11.5%	8.2%	30.2	3.7µM*	.
Cc1cc2ccccc2c(=O)[nH]1	-0.6	4.0%	16.0%	-3.3	63.3%	27.3%
O=c1c2ccccc2oc2cc(NCCCN3CCOCC3)ccc12	40.1*	-5.1%	-7.0%	34.9*	-30.6%	59.3%
C=CCC1(CC=C)CCCN1C(=O)c1cc(COc2cccc(OC)c2)on1	-2.3	-3.7%	-13.6%	25.7	-24.9%	?
C=CCOc1c(CNc2cccc(C(=O)O)c2)cccc1OCC	13.3	-2.0%	-43.1%	12.8	1.5%	49.0%
CN(C)CCN1C(=O)C(O)=C(C(=O)c2cc3ccccc3o2)C1c1ccc(N(C)C)cc1 (stereo not given)	10.0	-2.8%	-8.3%	14.1	9.28µM*	54.2%
NCC(=O)N[C@@H](CCCN=C(N)N)C(=O)NCC(=O)N[C@@H](CC(=O)O)C(=O)N[C@@H](CC(N)=O)C(=O)N1CC[C@@H](C(=O)O)C1	-8.1	.	.	2.2	.	.
O=C(CN(c1ccc(F)cc1)S(=O)(=O)c1ccc2c(c1)OCCO2)N1CCOCC1	-1.7	6.1%	-10.2%	-1.7	1.04µM*	7.4%
Cc1ccc(C)c(NC(=O)c2ccccc2NC(=O)C2CCCO2)c1 (stereo not given)	1.6	-0.7%	4.0%	12.9	?	2.7%
COc1ccc2c(=O)cc(-c3ccccc3F)oc2c1	40.6*	-0.5%	-7.9%	53.5*	90.3%	19.2%
CNC(=O)CCN(Cc1ccco1)S(=O)(=O)c1ccc(OC)c(OC)c1	0.9	0.8%	-4.4%	-2.9	29.9%	35.1%
NC(=O)C1(C(N)=O)OC1c1ccc(Cl)c(Cl)c1 (stereo not given)	-0.7	-4.3%	-2.9%	-10.8	-0.9%	1.9%
O=C(NC(Cc1ccccc1)C(=O)O)/C(=C\c1ccco1)NC(=O)c1ccccc1 (stereo not given)	-0.7	0.3%	10.3%	-10.3	2.62µM*	40.2%
CC(C)NC(=O)CSc1nnc(-c2ccc(S(=O)(=O)N3CCCC3)cc2)n1CC1CCCO1 (stereo not given)	-1.6	-1.8%	-0.2%	-10.9	-10.4%	27.6%
c1ccc(C2[C@H]3CN(Cc4cccnc4)[C@H](c4ccccc4)C34CC2(c2ccccc2)C4)cc1 (stereo not given in full)	-5.2	-20.2%	-42.3%	5.1	3.29µM*	4.15µM*
NS(=O)(=O)c1ccc2nc(NC(=O)Nc3ccccc3F)sc2c1	49.6*	0.9%	-7.4%	104.6*	367.7%	191.5%
COc1ccc(C(=O)COc2ncnc3cc(Cl)ccc23)cc1	1.7	0.8%	1.5%	16.9	43.8%	16.7%
SMILES	CHX counter	SARS PLP yeast	NS1 function inh	Shiga inhibitor	Pf growth 96h	Pf growth 48h
Cc1cc(C)n(CC(=O)NNC(=O)C2CC(=O)N(Cc3ccccc3Cl)C2)n1 (stereo not given)	-1.8	3.5%	7.7%	1.6	34.8%	17.4%
COc1ccc(C(=O)NNC(=O)Nc2ccc(Cl)cc2)cc1	10.6	0.5%	.	-3.7	63.2%[5.75 µM]	15.5%[5.75 µM]
CN1CCN(c2ccc([N+](=O)[O-])cc2C(=O)N2CCCCC2)CC1	-3.1	-0.8%	21.1%	-1.4	11.7µM*	-0.3%
CC(C)(C)N(Cc1ccccc1)C(=O)COC(=O)/C=C/c1ccc2c(c1)OCO2	.	-0.1%	.	.	2.5%	-19.0%
N/C(Cc1ccc(Cl)cc1Cl)=N\OC(=O)c1cccs1	11.3	-22.8%	-39.3%	51.8*	1.8%	46.6%
CC1(C)c2ccccc2N2CCC(=O)NC21/C=C/c1ccco1 (stereo not given)	1.4	-7.6%	10.5%	1.1	10.4µM*	?
CN(C)C(=O)c1cc(C(=O)c2ccc(F)cc2F)c[nH]1	16.2*	-0.3%	9.4%	102.0*	87.7%	43.4%
Cc1cc(C)cc(OCC(=O)Nc2ccc(-n3cnnn3)cc2)c1	.	-3.8%	.	.	10.5%	-20.0%
Cc1oc(-c2ccc3c(c2)OCCO3)cc1C(=O)NC(CCC(=O)O)C(=O)O (stereo not given)	26.8*	1.4%	3.1%	58.8	45.5%	39.5%
C=CCNc1nc(-c2cccs2)c(CC(=O)O)s1	-2.2	0.2%	-38.4%	-0.9	-6.2%	0.8%
CC(C)N(C(=O)COc1ccc(Br)cc1Cl)C(C)C	-2.0	0.8%	-51.1%	-16.0	?	-6.8%
Fc1ccc(C(OCCN2CCN(CCCc3ccccc3)CC2)c2ccc(F)cc2)cc1	.	.	-47.6%	.	-101.1%	12µM*
Cc1onc(-c2c(F)cccc2Cl)c1C(=O)O/N=C(\N)c1ccc([N+](=O)[O-])o1	17.8	-5.8%	-9.3%	36.4*	11.7µM*	8.28µM*
COc1cc(OC)cc(C(=O)Nc2nc(CC(=O)NCc3ccc(F)cc3)cs2)c1	.	-0.2%	.	.	11.7µM*	?
Cc1ccc(S(=O)(=O)N2CCN(C(=O)c3ccccc3Cc3ccccc3)CC2)c(C)c1	-2.1	-10.5%	?	-3.9	9.28µM*	?
COc1ccc(C)cc1S(=O)(=O)N1CCN(C(=O)c2ncoc2-c2cccc(F)c2)CC1	-5.3	1.8%	-46.7%	-5.1	0.657µM*	2.2%
O=C(NCCSc1ccc(Br)cc1)c1ccc2nc[nH]c2c1	21.0*	-6.4%	24.4%	16.3	-11.8%	13.5%
Cc1cccc(NS(=O)(=O)c2ccc(-c3ccc(=O)[nH]n3)o2)c1	0.3	26.9%	5.3%	-8.9	-4.3%	-1.2%
CC(CN1CCCCC1)OC(=O)c1ccc2c(c1)OCCO2 (stereo not given)	43.2*	-1.7%	0.1%	69.8*	0.1%	35.5%
Cc1cc(C)nc(SCc2ccc([N+](=O)[O-])cc2)n1	-0.4	-0.8%	-3.9%	9.5	25.7%	-21.4%
COc1ccc(CCNC(=O)CCCn2c(=O)c3cccn3c3cccnc32)c(OC)c1	7.7	0.7%	13.3%	-2.9	10.4µM*	?
COC(=O)Cc1c(OC)ccn(CCc2c[nH]c3ccccc23)c1=O	34.3*	-1.2%	.	103.0*	459.7%	194.5%
O=C(COC(=O)c1ccccn1)Nc1ccc2c(c1)OCCO2	.	1.0%	.	.	.	.
